# About 83,000 compounds went through this panel and 20% of them were active in at least one assay; those are over-represented in the sample as a whole.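 Each cell line was grown in a 96-well plate and treated with one concentration of compound for 48 hours. Values below 10 were considered active.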 Unmarked numbers belong to inactive results. The source made the active and inactive calls.
# Legend:
# Test in all cases: NCI-60 one-dose screen, 48 h (100 = growth as untreated, 0 = no growth, -100 = all killed)
# Settings in all cases: 10 µM unless noted
# T-47D breast = system: T-47D breast
# BT-549 breast = system: BT-549 breast
# MDA-MB-435 melanoma = system: MDA-MB-435 melanoma
# SW-620 colon = system: SW-620 colon
# MCF7 breast = system: MCF7 breast
# HCT-116 colon = system: HCT-116 colon
# HCC-2998 colon = system: HCC-2998 colon
# KM12 colon = system: KM12 colon
Structure (SMILES),growth (T-47D breast),growth (BT-549 breast),growth (MDA-MB-435 melanoma),growth (SW-620 colon),growth (MCF7 breast),growth (HCT-116 colon),growth (HCC-2998 colon),growth (KM12 colon)
CC1=C(C)C[C@]2(C(=O)O[C@H]3CCCC[C@@H]32)[S@](=O)C1,105%,91.6%,103%,110%,95%,108%,95%,101%
COc1ccc(-c2nnc(SCC(=O)Nc3ccc(C(=O)/C=C/c4cc(OC)c(OC)c(OC)c4)cc3)n2-c2ccccc2)cc1OC,-43.3% [100 µM] (active),-94.7% [100 µM] (active),-16.1% [100 µM] (active),12.2% [100 µM],1.19% [100 µM] (active),-84.5% [100 µM] (active),8.22% [100 µM] (active),
COc1ccc(Cn2cc3c(c2-c2ccc(O)cc2)CCc2cnoc2-3)cc1,50%,44.4%,-39.4% (active),22.5%,14.7%,11.1%,-21.1% (active),11.8%
CC(=O)N(N=O)c1ccc([N+](=O)[O-])cc1Cl,29.2%,71.7%,66.7%,71.6%,52.2%,44.9%,76.6%,69%
COc1cc(NC(C)CCCN)c2nc(C)ccc2c1OC (configuration not stated),90.5%,103%,121%,104%,47.1%,102%,87.2%,103%
Cc1nnc(-c2cc3c(ccc4ccccc43)oc2=O)c2cn(-c3ccc(Cl)cc3)nc12,76.2%,105%,107%,99.3%,80.1%,85.6%,97.3%,94.4%
CCc1c(C)c2ccc(OCC(=O)N=Nc3c(O)[nH]c4ccccc34)c(C)c2oc1=O,-53.3% (active),11.3%,0.887% (active),-29.2% (active),-4.72% (active),-7.72% (active),-2.02% (active),-23.4% (active)
O=C(N/N=C/c1cc(Cl)ccc1O)C(=O)N/N=C/c1cc(Cl)ccc1O,73.5%,86.9%,67.8%,61.3%,61.3%,60.2%,59.5%,59.1%
CC(=O)c1cc(Nc2cc(C)nc(N)n2)cc(C(C)=O)c1,85.9%,98.7%,117%,92.2%,110%,97%,51.9%,97.3%
O=C(O)COc1ccc([N+](=O)[O-])cc1Cl,86.1%,107%,107%,108%,102%,105%,113%,103%
Cn1c2ccccc2c2ccccc21,90%,106%,103%,106%,106%,107%,110%,101%
Cc1ccc2c(c1)C(=O)CCS2,106%,101%,104%,97.1%,93.3%,103%,99.6%,108%
[N-]=[N+]=Nc1ncc(-c2ccc(C(F)(F)F)cc2)c(NC2CCCCCC2)n1,21.3% [100 µM],45.4% [100 µM],19.1% [100 µM],27.2% [100 µM],16.3% [100 µM],16% [100 µM],39.7% [100 µM],
O=C(/C=C/c1c[nH]c2ccccc12)c1cc2ccccc2o1,82.8%,79.6%,92.1%,95.2%,65.9%,62%,105%,75.7%
COc1cc2c(cc1OC)C(Cc1cc(OC)c(OC)cc1[N+](=O)[O-])=NCC2,78.5%,56.6%,90.9%,82%,94%,62.2%,89.5%,88%
CSc1nc(N)n2nccc2n1,102%,99.6%,98.3%,97.9%,96%,99.2%,100%,114%

Structure (SMILES),growth (T-47D breast),growth (BT-549 breast),growth (MDA-MB-435 melanoma),growth (SW-620 colon),growth (MCF7 breast),growth (HCT-116 colon),growth (HCC-2998 colon),growth (KM12 colon)
NC(N)=Nc1ccc(/C=C2\C=Cc3ccccc32)cc1,50.6%,81.5%,21.6%,33.5%,25%,47.5%,62.6%,15.2%
CCn1cnc(C[C@H](NC(=O)[C@@H](NC(=O)Nc2cc(C(F)(F)F)cc(C(F)(F)F)c2)C(C)(C)C)C(=O)OC)c1,-58% [100 µM] (active),-86.2% [100 µM] (active),-90.7% [100 µM] (active),-60% [100 µM] (active),-62% [100 µM] (active),-81% [100 µM] (active),-89.3% [100 µM] (active),
Cc1c(Cc2ccccc2)c(=O)oc2c(C)c(OCc3n[nH]c(=S)o3)ccc12,53.1%,96.9%,61.5%,-7.67% (active),14.5%,6.37% (active),94.9%,43.1%
COC(=O)c1cc(=O)nc(N/N=C/c2ccccc2O)s1,73.1%,94.7%,100%,106%,5.18% (active),58.7%,89.1%,95.3%
COCn1c(C(=O)OC)cc2oc(/C=C3/SC(=S)N(N)C3=O)cc21,94.4%,80.8%,94.9%,97.6%,97%,93.8%,102%,92.3%
CCC(C)[C@H](NC(=O)Nc1cc(C(F)(F)F)cc(C(F)(F)F)c1)C(=O)N[C@@H](Cc1cn(C)cn1)C(=O)OC (some centres not stated),-63.1% [100 µM] (active),-94.5% [100 µM] (active),-91.6% [100 µM] (active),-58.3% [100 µM] (active),-60.1% [100 µM] (active),-93.1% [100 µM] (active),-89.9% [100 µM] (active),
Nc1nc2c(c3cnccc13)C(c1ccc(Cl)c(Cl)c1)Cc1cnccc1-2 (configuration not stated),16.9%,-39.1% (active),-53% (active),3.85% (active),0.513% (active),-37.8% (active),-75.7% (active),-34.8% (active)
COc1ccc(Cn2cc3c(c2-c2ccccc2)CCc2cnoc2-3)cc1OC,28.3%,45.8%,-33.9% (active),25.2%,11.4%,22.8%,37.4%,29.2%
COc1ccc(-c2nc(N)n(C(=S)Nc3ccccc3)n2)cc1,84.8%,102%,107%,99%,89.1%,98.3%,107%,95.5%
O=C1/C(=C\c2cn(-c3nc(N4CCOCC4)nc(N4CCOCC4)n3)c3ccccc23)c2ccccc2N1c1c(Cl)cccc1Cl,45.5%,39.1%,83.5%,84.5%,50.6%,71.6%,75.5%,88.5%
C/C(=C\c1ccc2ccccc2c1)[N+](=O)[O-],-52.8% (active),64.4%,51.8%,-33.8% (active),-50.9% (active),-40.7% (active),78.5%,56%
CCCC(=O)Nc1ccccc1C(=O)O,117%,113%,101%,105%,90.7%,103%,97.9%,90.5%
CCOC(=O)C1=C(C(F)(F)F)NC(=O)NC1CN1C(=O)c2ccccc2C1=O (configuration not stated),111%,108%,108%,105%,108%,112%,101%,115%
CC1(C)CC(=O)C2=C(C1)Oc1nc(N)c(C#N)c(N)c1C2c1ccc(F)cc1 (configuration not stated),116%,100%,112%,101%,109%,109%,132%,109%
CN1NC(c2ccccc2)NN(C)C1=O,95.7%,109%,102%,91.1%,96.3%,101%,103%,118%
C=C(NC(=O)[C@H](C(C)C)N(C)c1cccc2[nH]ccc12)C(=O)OC,95.4%,95.3%,102%,110%,99.6%,94.1%,113%,109%
